Source: the OligoGym collection

molecular target: CHCHD8; test: pooled miR-30 sensor sort-seq; sequence = guide strand; conditions: shRNA
Note: reference of the scale not given here.

Sequence | sensor-assay potency score (higher = more potent)
TCGTCTTTCTTCACCCGTTGGG | -0.227
ATCGTCTTTCTTCACCCGTTGG | -0.879
TTGCCGCCAGTCCTGGTGCTGG | -1.88
TTGTTCTTGCCTCCTCTGCAGC | -1.04
TCATCGTCTTTCTTCACCCGTT | -0.24
TTCTTCACCCGTTGGGTCCAGG | -0.933
TCTTCCTCTATAATCTTGCTGG | -0.27
TCATGCAATCCTTGAACGCCTG | -0.766
TATGACAGCTGTTTGTGCCAGT | 0.271
TTGCCTCCTCTGCAGCTCCTCT | -1.69
TTCTTGCCTCCTCTGCAGCTCC | -1.23

molecular target: CHD2; test: as above; conditions: shRNA

Sequence | sensor-assay potency score (higher = more potent)
TTCCTTAATATTAAATCGCGAT | -0.656
TTCTTCTTGAGACCTTTTCTTA | -0.844
TTATAAGCCTTGATGAACCTTC | 0.197
TCAACAAGTAATCCGCTCGGGT | -0.663
TAAGCCTTGATGAACCTTCGGA | 0.0623
TTTAAAGCTACAAATCGTGGTC | 0.518
TAGCACCTTATGAAGACTCTGG | -0.21
TTTCATTGGACTTTTTTCCAAG | -0.762
TGCATTGCTGACACACAGCTGT | -0.311
TTTTGCACCAGGAATGAGCTAG | 0.429
TATTACTCTTTCTACTATCTGA | 0.18
TTGTTTTCCAGGATCGTCCGGC | -0.196
TTTATCTGTCTCCACCGGCAGA | -1.04
TTGATTGTTGGACCTCTCCTTT | -0.473
TTATCTGTGTGGAAAGAGCGGT | -0.167
TTCAACAAGTAATCCGCTCGGG | 0.35
TTCTTCACATCAGCTATCCGTT | -0.528
ATAAATTTCTTCTAGCTCCTTC | 1.15
TTCTTCTAGCTCCTTCTGCCGC | -0.813
TGACACTTCATTCTCTCTCGTT | -0.0754
TTGCACTTGTTGACACTTCATT | -0.8
TAAACTGTGATAGAAGTTCATC | -0.983
TTTCTTATGAGCCATCTTGTAT | -1.08

molecular target: CHEK1; test: as above; conditions: shRNA

Sequence | sensor-assay potency score (higher = more potent)
TTTGTCTGCATCCAATTTGGTA | -0.969
TAGCAGCACTATATTCACCAGG | -0.884
TTTTCTTCCATTGATAGCCCAA | -0.419
TTGTCTGCATCCAATTTGGTAA | -1.02
TAAAGTACCACACATCTTGTTC | -0.726
TTTTCTTCACTAGAAGCACTGT | 0.254
